Assay results from PubChem BioAssay (EPA / NIEHS).
The source made the active and inactive calls. Rule for the calls: active = hit-call score of the fitted dose curve at least 0.9, where 1 is the maximum; inactive = score below 0.9.

Tests used:
Details in all cases: mRNA level, 48 h; actives raise or lower the signal
[1] = read-out: Ezrin (EZR), EZR (gene 7430); test: LTEA_HepaRG_EZR: Life Technologies and Expression Analysis (LTEA) Assay for Ezrin (EZR) using HepaRG (AID 2283491)
Procedure, shortened: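 HepaRG, 48 h chemical exposure, 8-pt half-log series from 100 uM, 0.5% DMSO vehicle, duplicates. Read-out: EZR mRNA by TaqMan qRT-PCR (Fluidigm array), housekeeping-normalized; bidirectional curve fit vs DMSO baseline.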

[2] = read-out: Cytochrome P450 3A7 (Homo sapiens) (UniProt P24462); test: LTEA_HepaRG_CYP3A7: Life Technologies and Expression Analysis (LTEA) Assay for CYP3A7 using HepaRG (AID 2283492)
Procedure, shortened: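 CYP3A7 transcript levels were read by TaqMan qRT-PCR on Fluidigm arrays after 48 h chemical exposure of human HepaRG cells, with housekeeping-gene normalisation. Eight half-log concentrations up to 100 uM in 0.5% DMSO were tested in duplicate.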

CYP3A5 (gene 1577) = test: LTEA_HepaRG_CYP3A5: Life Technologies and Expression Analysis (LTEA) Assay for CYP3A5 using HepaRG (AID 2283493)
Procedure, shortened: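 HepaRG cells, plated 48 h then in serum-free induction medium, dosed in duplicate for 48 h with eight half-log concentrations up to 100 uM in 0.5% DMSO. Gene mRNA by Fluidigm TaqMan qRT-PCR, normalized to ACTB, GAPDH, POLR2A.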

[3] = read-out: Fatty Acid-Binding Protein 1 (FABP1), FABP1 (gene 2168); test: LTEA_HepaRG_FABP1: Life Technologies and Expression Analysis (LTEA) Assay for Fatty Acid-Binding Protein 1 (FABP1) using HepaRG (AID 2283494)
Procedure, shortened: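 HepaRG, 48 h post-plating switched to serum-free induction medium, then dosed 48 h (duplicate, 8 pts, ≤100 uM, 0.5% DMSO). RNA → Fluidigm TaqMan qRT-PCR, FABP1 normed to ACTB/GAPDH/POLR2A. Bidirectional curve fit vs DMSO.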

[4] = read-out: Cytochrome P450 4A22 (Homo sapiens) (UniProt Q5TCH4); test: LTEA_HepaRG_CYP4A22: Life Technologies and Expression Analysis (LTEA) Assay for Cytochrome P450 4A22 (CYP4A22) using HepaRG (AID 2283495)
Procedure, shortened: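 HepaRG, 48 h post-plating -> serum-free induction medium; dosed 48 h, duplicate, 8 conc. (100 uM top, half-log), 0.5% DMSO. Readout: CYP4A22 mRNA by qRT-PCR, ACTB/GAPDH/POLR2A normalization; gain/loss fit relative to DMSO.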

[5] = read-out: Cytochrome P450 7A1 (Homo sapiens) (UniProt P22680); test: LTEA_HepaRG_CYP7A1: Life Technologies and Expression Analysis (LTEA) Assay for Cytochrome P450 7A1 (CYP7A1) using HepaRG (AID 2283496)
Procedure, shortened: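 HepaRG cells plated 48 h, then switched to serum-free induction medium and exposed in duplicate for 48 h to 8-point half-log series from 100 uM in 0.5% DMSO. CYP7A1 mRNA by qRT-PCR (TaqMan), normalized to ACTB/GAPDH/POLR2A; bidirectional fit versus DMSO.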

[6] = read-out: Glutathione S-Transferase (GSTA2), GSTA2 (gene 2939); test: LTEA_HepaRG_GSTA2: Life Technologies and Expression Analysis (LTEA) Assay for Glutathione S-Transferase (GSTA2) using HepaRG (AID 2283497)
Procedure, shortened: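 HepaRG, 48 h dosing, 8-pt half-log CRC from 100 uM, 0.5% DMSO vehicle, n=2; RNA → Fluidigm TaqMan qRT-PCR; GSTA2 vs ACTB/GAPDH/POLR2A; gain/loss fit vs DMSO.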

[7] = read-out: Glutamate-cysteine ligase catalytic (GCLC), GCLC (gene 2729); test: LTEA_HepaRG_GCLC: Life Technologies and Expression Analysis (LTEA) Assay for Glutamate-cysteine ligase catalytic (GCLC) using HepaRG (AID 2283498)
Procedure, shortened: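 Read-out is GCLC transcript level by Fluidigm-based TaqMan qRT-PCR, normalized to three housekeeping genes and fitted in both directions relative to 0.5% DMSO. Human HepaRG cells received chemicals for 48 h, up to 100 uM.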

[8] = read-out: growth arrest and DNA damage 45 (GADD45G), GADD45G (gene 10912); test: LTEA_HepaRG_GADD45G: Life Technologies and Expression Analysis (LTEA) Assay for growth arrest and DNA damage 45 (GADD45G) using HepaRG (AID 2283499)
Procedure, shortened: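 HepaRG, 48 h exposure, top 100 uM, half-log 8-point series, 0.5% DMSO vehicle, duplicates. Readout: GADD45G transcript by qRT-PCR (Fluidigm array), housekeeping-normalised (ACTB/GAPDH/POLR2A). Bidirectional curve fit vs DMSO baseline.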

[9] = read-out: Glutathione S-transferase M3 (GSTM3), GSTM3 (gene 2947); test: LTEA_HepaRG_GSTM3: Life Technologies and Expression Analysis (LTEA) Assay for Glutathione S-transferase M3 (GSTM3) using HepaRG (AID 2283501)
Procedure, shortened: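 qRT-PCR read-out of GSTM3 transcript, normalized to three housekeeping genes, from human HepaRG cells after 48 h chemical exposure. Eight-point half-log series, top 100 uM, 0.5% DMSO vehicle; gain or loss fitted relative to DMSO baseline.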

[10] = read-out: Heat shock 70 kDa protein 1 (HSPA1A), gene 3303; test: LTEA_HepaRG_HSPA1A: Life Technologies and Expression Analysis (LTEA) Assay for Heat shock 70 kDa protein 1 (HSPA1A) using HepaRG (AID 2283502)
Procedure, shortened: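 Human HepaRG cells in serum-free induction medium were exposed in duplicate for 48 h to 8 half-log concentrations, highest 100 uM, in 0.5% DMSO. HSPA1A mRNA read by TaqMan qRT-PCR, normalized to ACTB, GAPDH, POLR2A, fitted bidirectionally against DMSO.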

[11] = read-out: Hypoxia-inducible factor 1-alpha (Homo sapiens) (UniProt Q16665); test: LTEA_HepaRG_HIF1A: Life Technologies and Expression Analysis (LTEA) Assay for Hypoxia-inducible factor 1 (HIF1A) Trancription factor using HepaRG (AID 2283503)
Procedure, shortened: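 Differentiated HepaRG cells in serum-free induction medium exposed 48 h, in duplicate, to 8-point half-log series from 100 uM in 0.5% DMSO. HIF1A mRNA measured by TaqMan qRT-PCR, normalized to ACTB/GAPDH/POLR2A, fitted bidirectionally versus DMSO.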

[12] = read-out: 3-Hydroxy-3-Methylglutaryl-CoA Synthase 2 (HMGCS2), HMGCS2 (gene 3158); test: LTEA_HepaRG_HMGCS2: Life Technologies and Expression Analysis (LTEA) Assay for 3-Hydroxy-3-Methylglutaryl-CoA Synthase 2 (HMGCS2) using HepaRG (AID 2283504)
Procedure, shortened: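 qRT-PCR read-out of HMGCS2 transcript, normalised to three housekeeping genes, in HepaRG cells after 48 h chemical exposure. Eight-point curves from 100 uM, half-log dilutions, 0.5% DMSO vehicle; gain or loss fitted relative to DMSO baseline.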

HGF (gene 3082) = test: LTEA_HepaRG_HGF: Life Technologies and Expression Analysis (LTEA) Assay for Hepatocyte Growth Facto (HGF) using HepaRG (AID 2283505)
Procedure, shortened: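 HepaRG, 48 h dosing, 8-pt half-log series from 100 uM in 0.5% DMSO, duplicates. Readout: TaqMan qRT-PCR of HGF mRNA, housekeeping-normalized; bidirectional curve fit vs DMSO baseline.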

[13] = read-out: Insulin Like Growth Factor 1 (IGF1), IGF1 (gene 3479); test: LTEA_HepaRG_IGF1: Life Technologies and Expression Analysis (LTEA) Assay for Insulin Like Growth Factor 1 (IGF1) using HepaRG (AID 2283506)
Procedure, shortened: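 Differentiated HepaRG cells in serum-free induction medium, exposed 48 h in duplicate to 8 half-log concentrations up to 100 uM in 0.5% DMSO. IGF1 mRNA by Fluidigm qRT-PCR, normalised to ACTB, GAPDH and POLR2A.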

[14] = read-out: Intercellular Adhesion Molecule 1 (ICAM1), ICAM1 (gene 3383); test: LTEA_HepaRG_ICAM1: Life Technologies and Expression Analysis (LTEA) Assay for Intercellular Adhesion Molecule 1 (ICAM1) using HepaRG (AID 2283507)
Procedure, shortened: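 HepaRG, 48 h exposure, 8-pt half-log series from 100 uM, 0.5% DMSO vehicle, duplicates. Readout: TaqMan qRT-PCR mRNA, housekeeping-normalized (ACTB/GAPDH/POLR2A). Bidirectional curve fit vs DMSO baseline.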

[15] = read-out: Insulin-like growth factor-binding protein 1 (IGFBP1), IGFBP1 (gene 3484); test: LTEA_HepaRG_IGFBP1: Life Technologies and Expression Analysis (LTEA) Assay for Insulin-like growth factor-binding protein 1 (IGFBP1) using HepaRG (AID 2283508)
Procedure, shortened: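 qRT-PCR mRNA read-out (TaqMan, Fluidigm array), normalised to three housekeeping genes; HepaRG cells, 48 h exposure, 8-pt half-log series from 100 uM, 0.5% DMSO vehicle; bidirectional curve fit vs DMSO baseline.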

[16] = read-out: Interleukin 6 (IL6), IL6 (gene 3569); test: LTEA_HepaRG_IL6: Life Technologies and Expression Analysis (LTEA) Assay for Interleukin 6 (IL6) using HepaRG (AID 2283509)
Procedure, shortened: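 HepaRG, ~100,000 cells/well, 48 h pre-culture; serum-free induction medium; cmpd 8-pt half-log from 100 uM, 0.5% DMSO, duplicate, 48 h. Lysis in RLT, TaqMan qRT-PCR; gain or loss vs DMSO.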

[17] = read-out: Interleukin 6 Receptor (IL6R), IL6R (gene 3570); test: LTEA_HepaRG_IL6R: Life Technologies and Expression Analysis (LTEA) Assay for Interleukin 6 Receptor (IL6R) using HepaRG (AID 2283510)
Procedure, shortened: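 Differentiated HepaRG cells, plated 48 h, then exposed in duplicate for 48 h in serum-free induction medium to 8 half-log concentrations (top 100 uM, 0.5% DMSO). IL6R mRNA measured by TaqMan qRT-PCR, normalized to ACTB/GAPDH/POLR2A; bidirectional fit vs DMSO.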

[18] = read-out: Glutamate-cysteine ligase regulatory (GCLM), GCLM (gene 2730); test: LTEA_HepaRG_GCLM: Life Technologies and Expression Analysis (LTEA) Assay for Glutamate-cysteine ligase regulatory (GCLM) using HepaRG (AID 2283500)
Procedure, shortened: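 Differentiated HepaRG cells exposed 48 h in serum-free induction medium to eight half-log concentrations up to 100 uM (0.5% DMSO). GCLM mRNA by TaqMan qRT-PCR, normalized to ACTB, GAPDH and POLR2A; bidirectional fit versus DMSO.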

Measured: AC50

Chain of Cytochrome P450 3A7 (Homo sapiens) (P24462 whole entry, looked up): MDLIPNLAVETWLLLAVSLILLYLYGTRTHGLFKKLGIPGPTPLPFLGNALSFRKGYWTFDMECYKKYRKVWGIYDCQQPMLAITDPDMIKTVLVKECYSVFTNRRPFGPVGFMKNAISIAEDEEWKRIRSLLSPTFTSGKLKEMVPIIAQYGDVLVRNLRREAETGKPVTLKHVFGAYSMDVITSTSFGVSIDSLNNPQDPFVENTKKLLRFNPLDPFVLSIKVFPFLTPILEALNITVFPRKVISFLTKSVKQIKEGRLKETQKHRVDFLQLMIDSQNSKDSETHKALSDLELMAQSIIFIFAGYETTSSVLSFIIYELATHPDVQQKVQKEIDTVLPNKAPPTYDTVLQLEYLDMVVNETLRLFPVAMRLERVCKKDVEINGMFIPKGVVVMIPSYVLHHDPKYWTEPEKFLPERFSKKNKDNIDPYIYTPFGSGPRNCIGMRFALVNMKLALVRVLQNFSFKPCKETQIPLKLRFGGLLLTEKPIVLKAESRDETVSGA
Chain of Hypoxia-inducible factor 1-alpha (Homo sapiens) (Q16665 whole entry, looked up): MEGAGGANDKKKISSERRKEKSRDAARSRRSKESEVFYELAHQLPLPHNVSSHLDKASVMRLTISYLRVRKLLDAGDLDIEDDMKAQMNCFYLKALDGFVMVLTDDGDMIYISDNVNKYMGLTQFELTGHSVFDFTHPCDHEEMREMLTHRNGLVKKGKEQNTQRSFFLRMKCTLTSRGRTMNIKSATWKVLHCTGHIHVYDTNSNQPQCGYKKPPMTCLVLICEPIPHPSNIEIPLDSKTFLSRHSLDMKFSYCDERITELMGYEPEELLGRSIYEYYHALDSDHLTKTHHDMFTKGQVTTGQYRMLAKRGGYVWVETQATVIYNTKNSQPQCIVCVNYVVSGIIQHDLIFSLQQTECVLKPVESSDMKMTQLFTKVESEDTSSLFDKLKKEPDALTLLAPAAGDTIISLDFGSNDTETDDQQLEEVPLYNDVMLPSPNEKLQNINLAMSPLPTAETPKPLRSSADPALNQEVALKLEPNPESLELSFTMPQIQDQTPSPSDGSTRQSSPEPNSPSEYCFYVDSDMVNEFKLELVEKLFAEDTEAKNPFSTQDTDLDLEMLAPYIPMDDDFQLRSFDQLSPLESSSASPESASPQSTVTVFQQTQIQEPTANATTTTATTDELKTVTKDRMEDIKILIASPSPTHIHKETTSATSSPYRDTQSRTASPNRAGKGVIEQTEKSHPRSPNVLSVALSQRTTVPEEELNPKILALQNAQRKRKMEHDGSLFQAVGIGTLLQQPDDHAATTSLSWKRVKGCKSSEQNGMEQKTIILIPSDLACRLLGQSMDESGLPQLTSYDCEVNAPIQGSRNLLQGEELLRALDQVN

Oc1ccc2ccccc2c1
not listed: [18]
inactive: all other assays above

CC1(C)NC(=O)N(c2ccc([N+](=O)[O-])c(C(F)(F)F)c2)C1=O
inactive: [2] | [9] | [10] | HGF (gene 3082) | [14]
active: [1] 93 µM | CYP3A5 (gene 1577) 32.3 µM | [3] 66.7 µM | [4] 67.4 µM | [5] 90.1 µM | [6] 78.4 µM | [7] 83.4 µM | [8] 77.4 µM | [12] 76.6 µM | [13] 69.2 µM | [15] 90.2 µM | [16] 83.7 µM

CO[C@H]1/C=C/O[C@@]2(C)Oc3c(C)c(O)c4c(O)c(c(/C=N/N5CCN(C)CC5)c(O)c4c3C2=O)NC(=O)/C(C)=C\C=C\[C@H](C)[C@H](O)[C@@H](C)[C@@H](O)[C@@H](C)[C@H](OC(C)=O)[C@@H]1C
active: [3] 0.486 µM | [5] 1.62 µM | [6] 0.379 µM | [13] 4.12 µM
not listed: [2] | CYP3A5 (gene 1577) | [11]
inactive: all other assays above
